The source of these data is PubChem BioAssay (EPA / NIEHS).

Test [1] has as its target CCAAT/enhancer-binding protein beta (Homo sapiens) (UniProt P17676). As to the kind of experiment: ATG_C_EBP_CIS: Attagene CIS-FACTORIAL HepG2 Assay for human CCAAT/Enhancer Binding Protein (C/EBP) beta (AID 2282927; active = hit-call score of the fitted dose curve at least 0.9, where 1 is the maximum; inactive = score below 0.9). The following applies: HepG2 Attagene cis-factorial transcription factor reporter; actives raise or lower the signal. Summed up:
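Endogenous C/EBPb-driven reporter transcripts measured in transfected human HepG2 cells at 24 h via RT-PCR and capillary electrophoresis of labelled fragments. Activity fitted in both directions relative to DMSO baseline.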

Test [2] can be described thus: ATG_AP_1_CIS: Attagene CIS-FACTORIAL HepG2 Assay for human Activator Protein 1 (AP-1) (AID 2282931; active = hit-call score of the fitted dose curve at least 0.9, where 1 is the maximum; inactive = score below 0.9). The following applies: HepG2 Attagene cis-factorial AP-1 reporter mRNA; actives raise or lower the signal. Summed up: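 We transfected HepG2 cells transiently with a set of cis-regulated reporter transcription units, dosed them for 24 h, and quantified reporter mRNA via RT-PCR and capillary electrophoresis, scoring gain or loss of signal relative to DMSO.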

Test [3] in a line: ATG_M_19_CIS: Attagene CIS-FACTORIAL HepG2 Assay for M19 Transcription Factor (Internal Marker) (AID 2282939; active = hit-call score of the fitted dose curve at least 0.9, where 1 is the maximum; inactive = score below 0.9). The following applies: HepG2 Attagene CIS-FACTORIAL M19 internal marker reporter; actives raise or lower the signal. Summed up: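 HepG2, MRTU transient transfection, 24 h dosing. Total RNA → RT-PCR → 6-FAM primer extension → HpaI digest → CE fluorescence. Bidirectional curve fit, DMSO negative control.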

The nature of test [4]: ATG_M_06_CIS: Attagene CIS-FACTORIAL HepG2 Assay for M06 Transcription Factor (Internal Marker) (AID 2282950; active = hit-call score of the fitted dose curve at least 0.9, where 1 is the maximum; inactive = score below 0.9). The following applies: HepG2 Attagene CIS-FACTORIAL M06 internal marker reporter; actives raise or lower the signal. Summed up:
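Measured 24 h post-dosing in transiently transfected HepG2 cells, this internal-marker endpoint reports reporter mRNA via RT-PCR with fluorescent primer extension and capillary electrophoresis. DMSO served as negative control and baseline for bidirectional fitting.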

Test [5] can be described thus: ATG_PBREM_CIS: Attagene CIS-FACTORIAL HepG2 Assay for human Phenobarbital-responsive Enhancer Module (PBREM) (AID 2282955; active = hit-call score of the fitted dose curve at least 0.9, where 1 is the maximum; inactive = score below 0.9). Conditions: HepG2 PBREM cis-reporter, Attagene multiplexed transcription; actives raise or lower the signal. Summed up: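 Multiplexed cis-reporter readout in human hepatoma HepG2 cells; PBREM-regulated transcript quantified after 24 h exposure by fluorescent RT-PCR fragment analysis. Signal changes up or down fitted relative to DMSO.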

Test [6] in a line: ATG_RORE_CIS: Attagene CIS-FACTORIAL HepG2 Assay for human RAR-related Orphan Receptor Element (RORE) (AID 2282959; active = hit-call score of the fitted dose curve at least 0.9, where 1 is the maximum; inactive = score below 0.9). Conditions: HepG2 Attagene cis-factorial RORE reporter, mRNA; actives raise or lower the signal. Summed up:
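Transfect HepG2 with MRTUs; treat 24 h; extract RNA; RT with oligo(dT); PCR with reporter-specific primers; 6-FAM primer extension; HpaI digest 2 h at 37 C; capillary electrophoresis. Fit vs DMSO, bidirectional.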

Test [7] in a line: ATG_M_19_TRANS: Attagene TRANS-FACTORIAL HepG2 Assay for M19 Transcription Factor (Internal Marker) (AID 2282974). Conditions: HepG2 Attagene TRANS-FACTORIAL M19 internal marker reporter. Summed up:
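Multiplexed TRANS format: HepG2 liver cells bearing transient GAL4-UAS reporter units, chemical treatment 24 h, reporter transcripts quantified by RT-PCR plus capillary electrophoresis. DMSO defines baseline.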

Test [8] addresses Hepatocyte nuclear factor 4-alpha (Homo sapiens) (UniProt P41235). Put plainly: ATG_HNF4a_TRANS: Attagene TRANS-FACTORIAL HepG2 Assay for human Hepatocyte Nuclear Factor 4 alpha (HNF4a) (AID 2282982). Conditions: HepG2 HNF4a transactivation reporter, mRNA readout. Summed up: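 Transfected HepG2 reporter cells are dosed for 24 h; reporter RNA is reverse-transcribed, amplified, fluorescently labelled and HpaI-digested before CE sizing. Positive-direction fit against DMSO.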

Test [9] has as its target Nuclear receptor subfamily 4 group A member 2 (Homo sapiens) (UniProt P43354). Put plainly: ATG_NURR1_TRANS: Attagene TRANS-FACTORIAL HepG2 Assay for human Nuclear Receptor Related Protein 1 (NURR1) (AID 2282985). Conditions: HepG2 Attagene TRANS reporter, mRNA readout. The method, boiled down: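 Cells: HepG2, transiently transfected. Exposure: 24 h. Detection: fluorescence of labelled RT-PCR products separated by capillary electrophoresis; upward fit versus DMSO.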

Test [10] deals with human Retinoid X Receptor beta (RXRb), RXRB (gene 6257) (UniProt P28702). As to the kind of experiment: ATG_RXRb_TRANS: Attagene TRANS-FACTORIAL HepG2 Assay for human Retinoid X Receptor beta (RXRb) (AID 2283013). The method, boiled down:
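Multiplexed TRANS reporter assay in HepG2; 24 h dosing; reporter mRNA by RT-PCR/CE fluorescence; gain-of-signal relative to DMSO.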

Test [11] concerns the target Cellular tumor antigen p53 (Homo sapiens) (UniProt P04637). As to the kind of experiment: TOX21_p53_BLA_p2_ratio: Tox21 HCT-116 p53 Agonism Beta-lactamase Assay, Ratio, Phase 2 (AID 2283592). Summed up:
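In this cell-based reporter format, HCT116 cells were dosed with chemicals delivered from DMSO by 217-fold dilution and incubated 16 h at 37C. Emission at 460 and 530 nm after 2 h CCF4-AM loading provided the ratio, fitted upward versus DMSO.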

Test [12] has the same target. As to the kind of experiment: TOX21_p53_BLA_p3_ratio: Tox21 HCT-116 p53 Agonism Beta-lactamase Assay, Ratio, Phase 3 (AID 2283596). Summed up: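 HCT116 p53-bla cells (4000/well) given compound in DMSO (217-fold dilution) after 5 h, incubated 16 h at 37C. CCF4-AM substrate 2 h at room temperature; 460/530 nm emission ratio, gain fitted against DMSO.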
Test [13] has the same target. Put plainly: TOX21_p53_BLA_p5_ratio: Tox21 HCT-116 p53 Agonism Beta-lactamase Assay, Ratio, Phase 5 (AID 2283599). Summed up: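 Beta-lactamase reporter ratio (blue 460 nm over green 530 nm, 405 nm excitation) after 2 h CCF4-AM loading, in HCT-116 cells exposed 16 h at 37 C to compounds pinned at 217-fold dilution. Increases relative to DMSO baseline scored.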
Test [14] in a line: ATG_E_Box_CIS: Attagene CIS-FACTORIAL HepG2 Assay for human Enhancer Box (E-box) (AID 2282936; active = hit-call score of the fitted dose curve at least 0.9, where 1 is the maximum; inactive = score below 0.9). The following applies: HepG2 E-box cis-reporter transcription, actives raise or lower the signal. The method, boiled down: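 DMSO served as negative control and baseline for bidirectional fitting. Human hepatoma HepG2 cells, transiently transfected with cis-reporter constructs, were dosed 24 h; reporter mRNA read by RT-PCR and capillary electrophoresis.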

Test [15] is described as follows: ATG_GLI_CIS: Attagene CIS-FACTORIAL HepG2 Assay for human Zinc Finger Protein GLI1 (AID 2282945; active = hit-call score of the fitted dose curve at least 0.9, where 1 is the maximum; inactive = score below 0.9). Conditions: HepG2, Attagene cis-factorial reporter mRNA, GLI element; actives raise or lower the signal. The method, boiled down: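 Bidirectional curve fits relative to DMSO, using reporter mRNA levels from RT-PCR plus capillary electrophoresis. Cells were HepG2 transiently carrying cis-regulated reporter constructs, harvested 24 h after dosing.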

The nature of test [16]: ATG_M_06_TRANS: Attagene TRANS-FACTORIAL HepG2 Assay for M06 Transcription Factor (Internal Marker) (AID 2282983).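 Also: reporter transcript level by RT-PCR then capillary electrophoresis fluorescence.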 The following applies: HepG2 Attagene TRANS M06 internal marker reporter. Summed up:
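After a 24 h chemical treatment of transfected HepG2, RNA underwent DNase I treatment, reverse transcription and reporter-specific PCR; labelled, HpaI-digested products were sized by capillary electrophoresis. Signal increase relative to DMSO defined activity.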

The target in test [17] is Nuclear respiratory factor 1 (Homo sapiens) (UniProt Q16656). As to the kind of experiment: ATG_NRF1_CIS: Attagene CIS-FACTORIAL HepG2 Assay for human Nuclear Respiratory Factor 1 (NRF1) Orphan Gene (AID 2282987; active = hit-call score of the fitted dose curve at least 0.9, where 1 is the maximum; inactive = score below 0.9). The following applies: HepG2 NRF1 cis-element reporter, Attagene multiplex; actives raise or lower the signal. The method, boiled down:
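Reporter mRNA induction or loss in HepG2 cells after 24 h dosing; cis-regulated reporter constructs report endogenous transcription-factor activity. Quantified by RT-PCR/capillary electrophoresis fluorescence, DMSO-referenced.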

The nature of test [18]: ATG_BRE_CIS: Attagene CIS-FACTORIAL HepG2 Assay for human Bone Morphogenetic Protein (BMP) Response Element (BRE) (AID 2282933; active = hit-call score of the fitted dose curve at least 0.9, where 1 is the maximum; inactive = score below 0.9). The following applies: HepG2 BMP response element reporter, Attagene transcription factor profiling; actives raise or lower the signal. Summed up:
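Fluorescence-labelled reporter cDNA fragments, separated by capillary electrophoresis, gave the signal for this component of a 52-readout multiplex. HepG2 cells were transfected, exposed to chemicals for 24 h, and compared with DMSO using bidirectional fitting.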

A short description of test [19]: ATG_NF_kB_CIS: Attagene CIS-FACTORIAL HepG2 Assay for human Nuclear Factor Kappa B (NF-kB) (AID 2282991; active = hit-call score of the fitted dose curve at least 0.9, where 1 is the maximum; inactive = score below 0.9). The following applies: HepG2 Attagene cis-factorial NF-kB reporter mRNA; actives raise or lower the signal. Summed up:
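DMSO served as negative control and baseline for bidirectional curve fitting. Transiently transfected HepG2 cells were dosed for 24 h, then reporter transcripts were measured by RT-PCR with capillary electrophoresis detection.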

The nature of test [20]: TOX21_p53_BLA_p2_viability: Viability Assessment in the Tox21 HCT-116 p53 Agonism Beta-lactamase Assay, Phase 2 (AID 2283591).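 Also: compound exposure lasted 16 h at 37 °C; actives lower the ATP signal meaning cytotoxicity.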 The method, boiled down: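 Cytotoxicity readout: CellTiter-Glo ATP luminescence, 30 min at room temperature, after the beta-lactamase read. Cells were HCT116 exposed 16 h at 37C to compounds pin-transferred at 217-fold dilution from DMSO stocks.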

“And” between values parts separate entries of the source, which are not always exact repeats. Equal values may be shown once. Inconclusive results are not listed. A structure can be active in one record and inactive in another. The source made the active and inactive calls. The calls were made as follows, unless noted: active = hit-call score of the fitted dose curve at least 0.9, where 1 is the maximum; inconclusive = response in the unintended direction; inactive = score below 0.9.

Chain of Nuclear receptor subfamily 4 group A member 2 (Homo sapiens) (P43354 whole entry, looked up): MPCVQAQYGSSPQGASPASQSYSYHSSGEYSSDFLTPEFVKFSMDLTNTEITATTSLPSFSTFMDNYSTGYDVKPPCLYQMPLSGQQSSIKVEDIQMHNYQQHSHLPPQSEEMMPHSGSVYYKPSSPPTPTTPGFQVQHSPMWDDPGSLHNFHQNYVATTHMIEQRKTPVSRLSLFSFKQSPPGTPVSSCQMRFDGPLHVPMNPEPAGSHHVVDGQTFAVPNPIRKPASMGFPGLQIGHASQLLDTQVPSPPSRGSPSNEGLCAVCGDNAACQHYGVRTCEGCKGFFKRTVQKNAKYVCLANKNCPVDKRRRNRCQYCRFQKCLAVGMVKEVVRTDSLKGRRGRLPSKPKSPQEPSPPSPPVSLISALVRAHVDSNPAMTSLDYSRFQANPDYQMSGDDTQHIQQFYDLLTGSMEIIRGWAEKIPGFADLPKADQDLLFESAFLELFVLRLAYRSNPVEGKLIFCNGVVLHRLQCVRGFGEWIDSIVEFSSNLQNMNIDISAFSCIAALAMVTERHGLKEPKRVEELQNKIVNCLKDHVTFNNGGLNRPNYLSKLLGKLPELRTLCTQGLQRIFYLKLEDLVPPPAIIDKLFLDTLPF
Chain of CCAAT/enhancer-binding protein beta (Homo sapiens) (P17676 whole entry, looked up, the tested form may be a part): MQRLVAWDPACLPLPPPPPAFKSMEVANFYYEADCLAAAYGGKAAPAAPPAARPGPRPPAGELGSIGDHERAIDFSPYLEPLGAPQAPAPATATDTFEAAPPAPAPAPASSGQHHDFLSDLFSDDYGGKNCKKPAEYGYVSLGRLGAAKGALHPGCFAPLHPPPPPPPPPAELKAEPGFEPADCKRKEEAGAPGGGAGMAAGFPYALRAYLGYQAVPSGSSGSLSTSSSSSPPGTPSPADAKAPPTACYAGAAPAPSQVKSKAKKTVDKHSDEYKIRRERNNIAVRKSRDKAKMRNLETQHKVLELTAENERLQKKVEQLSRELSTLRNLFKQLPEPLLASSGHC
Chain of human Retinoid X Receptor beta (RXRb), RXRB (gene 6257) (P28702 whole entry, looked up): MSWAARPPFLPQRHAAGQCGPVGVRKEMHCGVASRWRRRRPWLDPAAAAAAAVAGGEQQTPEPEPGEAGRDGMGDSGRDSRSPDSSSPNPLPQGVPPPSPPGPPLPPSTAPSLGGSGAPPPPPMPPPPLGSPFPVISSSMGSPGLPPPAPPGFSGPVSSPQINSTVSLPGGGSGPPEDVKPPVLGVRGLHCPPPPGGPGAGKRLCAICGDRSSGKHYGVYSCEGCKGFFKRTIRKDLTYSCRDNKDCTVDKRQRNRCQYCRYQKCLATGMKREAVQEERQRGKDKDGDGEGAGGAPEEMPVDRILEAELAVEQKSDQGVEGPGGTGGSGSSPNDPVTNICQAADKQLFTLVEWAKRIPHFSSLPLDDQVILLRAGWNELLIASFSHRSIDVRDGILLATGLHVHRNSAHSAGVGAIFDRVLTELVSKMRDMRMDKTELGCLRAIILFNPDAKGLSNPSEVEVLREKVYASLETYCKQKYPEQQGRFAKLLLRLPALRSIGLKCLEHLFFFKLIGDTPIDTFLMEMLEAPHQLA
Chain of Nuclear respiratory factor 1 (Homo sapiens) (Q16656 whole entry, looked up): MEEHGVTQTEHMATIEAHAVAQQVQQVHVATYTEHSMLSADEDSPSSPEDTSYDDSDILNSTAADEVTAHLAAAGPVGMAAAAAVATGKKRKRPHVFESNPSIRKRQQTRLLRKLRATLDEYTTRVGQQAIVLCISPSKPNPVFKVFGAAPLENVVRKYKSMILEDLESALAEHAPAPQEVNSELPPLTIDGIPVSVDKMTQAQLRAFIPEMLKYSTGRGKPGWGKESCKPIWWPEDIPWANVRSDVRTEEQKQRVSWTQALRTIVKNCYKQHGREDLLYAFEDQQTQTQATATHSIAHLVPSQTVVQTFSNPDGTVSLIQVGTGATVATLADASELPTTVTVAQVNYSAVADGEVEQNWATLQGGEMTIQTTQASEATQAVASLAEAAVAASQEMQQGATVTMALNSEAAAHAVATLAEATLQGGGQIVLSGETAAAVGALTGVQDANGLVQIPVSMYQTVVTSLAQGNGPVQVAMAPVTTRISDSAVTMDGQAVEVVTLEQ
Chain of Cellular tumor antigen p53 (Homo sapiens) (P04637 whole entry, looked up): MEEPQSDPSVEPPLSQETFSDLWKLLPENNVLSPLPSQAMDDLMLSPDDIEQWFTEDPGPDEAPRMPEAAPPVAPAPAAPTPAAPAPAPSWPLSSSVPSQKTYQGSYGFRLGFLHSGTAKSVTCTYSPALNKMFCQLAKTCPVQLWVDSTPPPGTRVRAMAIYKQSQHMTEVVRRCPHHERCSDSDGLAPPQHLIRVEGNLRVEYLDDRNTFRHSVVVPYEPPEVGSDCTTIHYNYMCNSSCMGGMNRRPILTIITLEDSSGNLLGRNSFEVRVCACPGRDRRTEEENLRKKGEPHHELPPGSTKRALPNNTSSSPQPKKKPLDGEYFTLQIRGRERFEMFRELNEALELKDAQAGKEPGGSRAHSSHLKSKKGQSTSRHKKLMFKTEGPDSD
Chain of Hepatocyte nuclear factor 4-alpha (Homo sapiens) (P41235 whole entry, looked up): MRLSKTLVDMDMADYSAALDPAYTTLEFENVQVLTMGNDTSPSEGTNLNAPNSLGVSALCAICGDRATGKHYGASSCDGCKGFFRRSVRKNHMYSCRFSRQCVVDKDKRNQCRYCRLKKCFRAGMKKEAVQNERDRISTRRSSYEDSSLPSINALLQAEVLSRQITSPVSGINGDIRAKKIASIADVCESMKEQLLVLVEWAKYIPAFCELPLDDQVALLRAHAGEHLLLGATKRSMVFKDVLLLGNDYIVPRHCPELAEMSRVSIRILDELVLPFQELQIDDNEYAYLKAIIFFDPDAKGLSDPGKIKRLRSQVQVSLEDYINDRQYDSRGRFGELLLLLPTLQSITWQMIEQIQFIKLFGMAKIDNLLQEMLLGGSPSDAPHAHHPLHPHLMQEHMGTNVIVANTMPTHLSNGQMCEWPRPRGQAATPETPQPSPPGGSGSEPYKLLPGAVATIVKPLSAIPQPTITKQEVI

`CC=Cc1ccc2c(c1)OCO2`: the outcome in test [1], in [2], in test [3], in test [4], in test [5] and in test [6] was inactive. In addition, the outcome in test [7], in test [8], in [9], in test [10], in [11] and in test [12] was inactive. Besides, the outcome in test [13] was inactive.
Broadly, the AC50 is the concentration giving half of the maximal activity seen. Consider `O=C(O)c1cc[c]([Hg][Cl])cc1`, for which the outcome in test [1], in test [2], in test [14], in test [3], in [15] and in [4] was inactive. In addition, the outcome in [5], in [6], in test [8], in [16], in test [9] and in test [17] was inactive. Further, the result in test [11], in test [12] and in test [13] was inactive. For the same compound, in test [10], the AC50 is 53.8 µM (active).
With `C=CC(=O)OCCCCOC(=O)C=C`, the AC50 was 168 µM (active) in test [1]; 186 µM (active) in test [2]; 70.1 µM (active) in test [14]; 35.3 µM (active) in test [19]; 69.5 µM (active) in test [20]; 49.6 µM (active) in [11]. The result in test [18], in [15], in test [5], in test [8], in [16] and in test [9] was inactive. Moreover, the outcome in test [17], in [10], in test [12] and in test [13] was inactive.
Consider `C#CC1(O)CCCCC1`, for which the outcome in [2], in test [14], in test [3], in [15], in test [4] and in test [6] was inactive. For the same compound, the compound was classed as inactive in [16], in test [9], in test [17], in [10], in test [11] and in test [12]. Also, the result in test [13] was inactive.
For the compound `O=C(O)CCCc1ccc(N(CCCl)CCCl)cc1`, the result in [1], in test [2], in test [18], in [3], in test [15] and in test [7] was inactive. For the same compound, the compound was classed as inactive in test [8], in [16], in [9], in test [19] and in test [10]. Further, the concentration at half-maximal activity (AC50) is 64.5 µM (active) and 68.4 µM (active) and 32.3 µM (active) in [11]; 43.5 µM (active) and 42.8 µM (active) and 23 µM (active) in [12]; 62.6 µM (active) and 64.8 µM (active) and 27.3 µM (active) in test [13].
Regarding `O=C1C(Cl)=C(Cl)C(=O)C(Cl)=C1Cl`, the outcome in test [1], in test [18], in [3], in test [15], in test [5] and in test [6] was inactive. In addition, the compound was called inactive in test [8], in [16], in test [9], in test [17], in [10] and in [20]. For the same compound, the outcome in test [11] was inactive. Also, the AC50 in test [2] is 130 µM (active); in test [14], 58.4 µM (active); in test [19], 34.6 µM (active); in test [20] it was 58.9 µM (active); in test [11], 13.7 µM (active); in test [13] it was 15.4 µM (active) and 34.8 µM (active).
For `COc1cc(OC)c(OC)cc1C=O`, the outcome in test [1], in [2], in test [14], in [3], in test [5] and in [7] was inactive. Further, the result in [8], in [9], in test [10], in [20], in test [11] and in [12] was inactive. Besides, the outcome in test [13] was inactive.
Consider `CN1C(=O)CCS(=O)(=O)C1c1ccc(Cl)cc1` (centres undefined), for which the result in [1], in [18], in test [3], in [15], in test [4] and in [6] was inactive. The outcome in [8], in test [16], in [17] and in test [19] was inactive.
